Experimental data as given in the supplement of paper PMC4466140.

Key:
Experiment in all cases: SPOT peptide array binding signal intensity (averaged, normalized) (arbitrary units (background-subtracted, floor 0; scale differs between SH3 domains)); higher = stronger binding of the SH3 domain to the peptide
[1] = target: AgAbp1
Method in brief: (§1)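 To measure binding, SH3 domains from four yeast species were fused to GST, expressed in E. coli BL21(DE3) and purified on glutathione Sepharose. Each domain was incubated at 10 μg/ml overnight at 4°C on cellulose membranes with synthetic 15-mer peptides whose cysteines were replaced by serines. Anti-GST antibody, an HRP anti-mouse secondary and luminol were used for detection, and images were quantified with Genespotter. Reported binding signal is normalized, background-subtracted spot intensity averaged over replicates, in arbitrary units that differ between domains.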

[2] = target: AgBbc1
Method in brief: as §1

[3] = target: AgBem1-D1
Method in brief: as §1

[4] = target: AgBzz1-D1
Method in brief: as §1

[5] = target: AgBzz1-D2
Method in brief: as §1

[6] = target: AgCyk3
Method in brief: as §1

[7] = target: AgFus1
Method in brief: as §1

[8] = target: AgHof1
Method in brief: as §1

[9] = target: AgHse1
Method in brief: as §1

[10] = target: AgLsb1
Method in brief: as §1

[11] = target: AgLsb4
Method in brief: as §1

[12] = target: AgMyo5
Method in brief: as §1

[13] = target: AgNbp2
Method in brief: as §1

[14] = target: AgRvs167
Method in brief: as §1

[15] = target: AgSho1
Method in brief: as §1

[16] = target: AgSla1-D1-D2
Method in brief: as §1

[17] = target: AgSla1-D3
Method in brief: as §1

[18] = target: CaAbp1-D1
Method in brief: as §1

[19] = target: CaAbp1-D2
Method in brief: as §1

[20] = target: CaBbc1
Method in brief: as §1

[21] = target: CaBem1-D1
Method in brief: as §1

[22] = target: CaBzz1-D1
Method in brief: as §1

[23] = target: CaBzz1-D2
Method in brief: as §1

[24] = target: CaCyk3
Method in brief: as §1

[25] = target: CaFus1
Method in brief: as §1

[26] = target: CaHof1
Method in brief: as §1

[27] = target: CaHse1
Method in brief: as §1

[28] = target: CaLsb1
Method in brief: as §1

[29] = target: CaLsb4
Method in brief: as §1

[30] = target: CaMyo5
Method in brief: as §1

[31] = target: CaNbp2
Method in brief: as §1

[32] = target: CaRvs167
Method in brief: as §1

[33] = target: CaRvs167-3
Method in brief: as §1

[34] = target: CaSho1
Method in brief: as §1

[35] = target: CaSla1-D1-D2
Method in brief: as §1

[36] = target: CaSla1-D3
Method in brief: as §1

[37] = target: ScAbp1
Method in brief: as §1

[38] = target: ScBbc1
Method in brief: as §1

[39] = target: ScBem1-D1
Method in brief: as §1

[40] = target: ScBzz1-D1
Method in brief: as §1

[41] = target: ScBzz1-D2
Method in brief: as §1

[42] = target: ScCyk3
Method in brief: as §1

[43] = target: ScFus1
Method in brief: as §1

[44] = target: ScHof1
Method in brief: as §1

[45] = target: ScHse1
Method in brief: as §1

[46] = target: ScLsb1
Method in brief: as §1

[47] = target: ScLsb2
Method in brief: as §1

[48] = target: ScLsb3
Method in brief: as §1

[49] = target: ScLsb4
Method in brief: as §1

[50] = target: ScMyo3
Method in brief: as §1

[51] = target: ScMyo5
Method in brief: as §1

[52] = target: ScNbp2
Method in brief: as §1

[53] = target: ScPex13
Method in brief: as §1

[54] = target: ScRvs167
Method in brief: as §1

[55] = target: ScSho1
Method in brief: as §1

[56] = target: ScSla1-D1-D2
Method in brief: as §1

[57] = target: ScSla1-D3
Method in brief: as §1

[58] = target: SpAbp1-D1
Method in brief: as §1

[59] = target: SpBbc1
Method in brief: as §1

[60] = target: SpBzz1-D1
Method in brief: as §1

[61] = target: SpBzz1-D2
Method in brief: as §1

[62] = target: SpCyk3
Method in brief: as §1

[63] = target: SpHof1
Method in brief: as §1

[64] = target: SpHof1-2
Method in brief: as §1

[65] = target: SpHof1-3
Method in brief: as §1

[66] = target: SpHse1
Method in brief: as §1

[67] = target: SpLsb1
Method in brief: as §1

[68] = target: SpLsb4
Method in brief: as §1

[69] = target: SpMyo1
Method in brief: as §1

[70] = target: SpNbp2
Method in brief: as §1

[71] = target: SpPex13
Method in brief: as §1

[72] = target: SpRvs167
Method in brief: as §1

[73] = target: SpSla1-D1-D2
Method in brief: as §1

[74] = target: SpSla1-D3
Method in brief: as §1

## LKQRFFLMFPKSIIW
[1]
  SPOT peptide array binding signal intensity: 4
[2]
  SPOT peptide array binding signal intensity: 6
[3]
  SPOT peptide array binding signal intensity: 102
[4]
  SPOT peptide array binding signal intensity: 49.5
[5]
  SPOT peptide array binding signal intensity: 44
[6]
  SPOT peptide array binding signal intensity: 1.5
[7]
  SPOT peptide array binding signal intensity: 742
[8]
  SPOT peptide array binding signal intensity: 81.5
[9]
  SPOT peptide array binding signal intensity: 1020
[10]
  SPOT peptide array binding signal intensity: 0.5
[11]
  SPOT peptide array binding signal intensity: 42.5
[12]
  SPOT peptide array binding signal intensity: 0.5
[13]
  SPOT peptide array binding signal intensity: 146
[14]
  SPOT peptide array binding signal intensity: 3.67
[15]
  SPOT peptide array binding signal intensity: 102
[16]
  SPOT peptide array binding signal intensity: 141
[17]
  SPOT peptide array binding signal intensity: 21
[18]
  SPOT peptide array binding signal intensity: 295
[19]
  SPOT peptide array binding signal intensity: 65.5
[20]
  SPOT peptide array binding signal intensity: 17.8
[21]
  SPOT peptide array binding signal intensity: 33.5
[22]
  SPOT peptide array binding signal intensity: 104
[23]
  SPOT peptide array binding signal intensity: 48.5
[24]
  SPOT peptide array binding signal intensity: 5
[25]
  SPOT peptide array binding signal intensity: 4200
[26]
  SPOT peptide array binding signal intensity: 0.5
[27]
  SPOT peptide array binding signal intensity: 121
[28]
  SPOT peptide array binding signal intensity: 1.5
[29]
  SPOT peptide array binding signal intensity: 42
[30]
  SPOT peptide array binding signal intensity: 35
[31]
  SPOT peptide array binding signal intensity: 676
[32]
  SPOT peptide array binding signal intensity: 89.2
[33]
  SPOT peptide array binding signal intensity: 520
[34]
  SPOT peptide array binding signal intensity: 484
[35]
  SPOT peptide array binding signal intensity: 84.5
[36]
  SPOT peptide array binding signal intensity: 257
[37]
  SPOT peptide array binding signal intensity: 48
[38]
  SPOT peptide array binding signal intensity: 4.5
[39]
  SPOT peptide array binding signal intensity: 69
[40]
  SPOT peptide array binding signal intensity: 42
[41]
  SPOT peptide array binding signal intensity: 150
[42]
  SPOT peptide array binding signal intensity: 124
[43]
  SPOT peptide array binding signal intensity: 819
[44]
  SPOT peptide array binding signal intensity: 1.5
[45]
  SPOT peptide array binding signal intensity: 1580
[46]
  SPOT peptide array binding signal intensity: 1
[47]
  SPOT peptide array binding signal intensity: ≤ 0
[48]
  SPOT peptide array binding signal intensity: 33
[49]
  SPOT peptide array binding signal intensity: 14.5
[50]
  SPOT peptide array binding signal intensity: ≤ 0
[51]
  SPOT peptide array binding signal intensity: 4
[52]
  SPOT peptide array binding signal intensity: 252
[53]
  SPOT peptide array binding signal intensity: 15.5
[54]
  SPOT peptide array binding signal intensity: 14.5
[55]
  SPOT peptide array binding signal intensity: 1060
[56]
  SPOT peptide array binding signal intensity: 91.5
[57]
  SPOT peptide array binding signal intensity: 132
[58]
  SPOT peptide array binding signal intensity: 69
[59]
  SPOT peptide array binding signal intensity: ≤ 0
[60]
  SPOT peptide array binding signal intensity: 103
[61]
  SPOT peptide array binding signal intensity: 0.5
[62]
  SPOT peptide array binding signal intensity: 9
[63]
  SPOT peptide array binding signal intensity: 236
[64]
  SPOT peptide array binding signal intensity: 36.5
[65]
  SPOT peptide array binding signal intensity: 748
[66]
  SPOT peptide array binding signal intensity: 972
[67]
  SPOT peptide array binding signal intensity: ≤ 0
[68]
  SPOT peptide array binding signal intensity: 38.5
[69]
  SPOT peptide array binding signal intensity: 3.5
[70]
  SPOT peptide array binding signal intensity: 515
[71]
  SPOT peptide array binding signal intensity: 86
[72]
  SPOT peptide array binding signal intensity: 14.3
[73]
  SPOT peptide array binding signal intensity: ≤ 0
[74]
  SPOT peptide array binding signal intensity: 39

## NVLRKILEIPLHSFS
[1]
  SPOT peptide array binding signal intensity: 4
[2]
  SPOT peptide array binding signal intensity: ≤ 0
[3]
  SPOT peptide array binding signal intensity: ≤ 0
[4]
  SPOT peptide array binding signal intensity: 5.5
[5]
  SPOT peptide array binding signal intensity: 24.5
[6]
  SPOT peptide array binding signal intensity: ≤ 0
[7]
  SPOT peptide array binding signal intensity: 29.5
[8]
  SPOT peptide array binding signal intensity: ≤ 0
[9]
  SPOT peptide array binding signal intensity: 2570
[10]
  SPOT peptide array binding signal intensity: 2
[11]
  SPOT peptide array binding signal intensity: 16
[12]
  SPOT peptide array binding signal intensity: ≤ 0
[13]
  SPOT peptide array binding signal intensity: ≤ 0
[14]
  SPOT peptide array binding signal intensity: 1
[15]
  SPOT peptide array binding signal intensity: ≤ 0
[16]
  SPOT peptide array binding signal intensity: ≤ 0
[17]
  SPOT peptide array binding signal intensity: 2
[18]
  SPOT peptide array binding signal intensity: ≤ 0
[19]
  SPOT peptide array binding signal intensity: ≤ 0
[20]
  SPOT peptide array binding signal intensity: ≤ 0
[21]
  SPOT peptide array binding signal intensity: ≤ 0
[22]
  SPOT peptide array binding signal intensity: ≤ 0
[23]
  SPOT peptide array binding signal intensity: ≤ 0
[24]
  SPOT peptide array binding signal intensity: ≤ 0
[25]
  SPOT peptide array binding signal intensity: 1150
[26]
  SPOT peptide array binding signal intensity: ≤ 0
[27]
  SPOT peptide array binding signal intensity: 7
[28]
  SPOT peptide array binding signal intensity: 6
[29]
  SPOT peptide array binding signal intensity: ≤ 0
[30]
  SPOT peptide array binding signal intensity: ≤ 0
